In ChEMBL document CHEMBL3988442, “University of Dundee, Small-Polar-MMV Screening Library” (2021) one finds Percent Effect data, which are given here for 8 compounds.

For some of these results: Entries with a potency or affinity are not part of this list.

What all share (set-up): scale not given: direction of the effect not stated beside the values
In test [1] the target is Protein translocase subunit SecA (Escherichia coli (strain K12)) (UniProt P10408). In words: Assay to Identify E. coli SecA ATPase Inhibitors. The class given is functional. The conditions noted are these: 30 µM.
Protein translocase subunit SecA (Escherichia coli (strain K12)), sequence (P10408 whole entry): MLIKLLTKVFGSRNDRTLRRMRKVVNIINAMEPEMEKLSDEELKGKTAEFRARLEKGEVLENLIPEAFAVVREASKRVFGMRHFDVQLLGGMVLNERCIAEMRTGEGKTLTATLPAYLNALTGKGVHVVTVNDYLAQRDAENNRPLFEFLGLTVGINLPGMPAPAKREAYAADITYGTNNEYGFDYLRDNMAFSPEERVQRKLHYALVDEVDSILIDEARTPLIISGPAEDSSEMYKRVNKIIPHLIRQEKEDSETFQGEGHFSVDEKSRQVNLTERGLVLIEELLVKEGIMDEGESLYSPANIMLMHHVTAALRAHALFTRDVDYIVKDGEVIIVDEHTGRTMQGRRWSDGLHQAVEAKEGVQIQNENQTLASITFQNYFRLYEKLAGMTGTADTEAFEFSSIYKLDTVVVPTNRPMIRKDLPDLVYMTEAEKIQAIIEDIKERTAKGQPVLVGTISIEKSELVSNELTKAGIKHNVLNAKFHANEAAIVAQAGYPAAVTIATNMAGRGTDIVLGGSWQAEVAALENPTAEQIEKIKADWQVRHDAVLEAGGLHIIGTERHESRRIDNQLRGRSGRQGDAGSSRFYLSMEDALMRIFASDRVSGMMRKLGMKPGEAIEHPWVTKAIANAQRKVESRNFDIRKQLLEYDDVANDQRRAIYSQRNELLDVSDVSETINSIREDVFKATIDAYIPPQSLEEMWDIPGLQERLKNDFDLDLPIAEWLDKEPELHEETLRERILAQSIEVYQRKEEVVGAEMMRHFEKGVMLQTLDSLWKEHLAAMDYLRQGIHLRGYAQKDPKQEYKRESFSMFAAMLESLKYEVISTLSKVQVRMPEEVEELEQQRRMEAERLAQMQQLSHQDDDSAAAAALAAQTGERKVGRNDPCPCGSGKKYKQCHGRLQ
Test [2] concerns the target T1, Ubiquitin-activating enzyme e1, putative (Leishmania donovani (strain BPK282A1)) (UniProt E9BSI1).
T1 sequence (whole entry): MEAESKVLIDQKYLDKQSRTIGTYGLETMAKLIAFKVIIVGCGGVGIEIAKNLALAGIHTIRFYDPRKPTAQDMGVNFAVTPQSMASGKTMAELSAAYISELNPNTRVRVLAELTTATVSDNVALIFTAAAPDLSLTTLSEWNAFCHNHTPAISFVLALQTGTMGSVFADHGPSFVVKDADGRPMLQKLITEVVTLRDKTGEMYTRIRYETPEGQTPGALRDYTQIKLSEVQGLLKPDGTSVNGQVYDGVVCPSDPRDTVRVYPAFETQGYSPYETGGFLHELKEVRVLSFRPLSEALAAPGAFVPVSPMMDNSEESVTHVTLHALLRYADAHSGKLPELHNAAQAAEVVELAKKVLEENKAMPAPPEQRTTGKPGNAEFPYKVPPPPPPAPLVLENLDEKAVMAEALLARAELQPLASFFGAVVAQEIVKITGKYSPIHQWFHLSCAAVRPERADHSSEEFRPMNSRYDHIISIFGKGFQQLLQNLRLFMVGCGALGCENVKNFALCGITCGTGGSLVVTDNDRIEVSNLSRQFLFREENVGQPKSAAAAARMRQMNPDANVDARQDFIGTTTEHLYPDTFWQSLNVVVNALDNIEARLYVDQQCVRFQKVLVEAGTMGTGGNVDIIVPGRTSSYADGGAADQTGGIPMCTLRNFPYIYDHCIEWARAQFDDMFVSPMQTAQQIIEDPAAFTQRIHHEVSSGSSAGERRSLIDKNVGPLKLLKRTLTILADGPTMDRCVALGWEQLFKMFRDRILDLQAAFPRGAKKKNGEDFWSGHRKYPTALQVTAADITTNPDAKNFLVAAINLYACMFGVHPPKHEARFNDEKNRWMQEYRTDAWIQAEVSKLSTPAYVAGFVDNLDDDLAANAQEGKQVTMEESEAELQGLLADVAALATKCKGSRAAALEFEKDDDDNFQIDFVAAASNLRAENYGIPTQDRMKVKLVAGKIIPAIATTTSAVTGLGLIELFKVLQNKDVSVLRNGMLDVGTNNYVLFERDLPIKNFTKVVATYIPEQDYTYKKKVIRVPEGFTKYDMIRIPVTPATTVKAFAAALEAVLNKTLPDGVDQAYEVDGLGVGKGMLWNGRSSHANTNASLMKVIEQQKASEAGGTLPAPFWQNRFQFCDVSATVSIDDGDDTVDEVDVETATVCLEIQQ
The test can be described thus: Leishmania donovani Ubiquitin Activating Enzyme (LdE1). The conditions noted are these: 30 µM. The class given is functional.

Test [3] deals with AMP-activated protein kinase, AMPK (Homo sapiens) (UniProt P54646+O43741+P54619+Q9UGJ0+Q9Y478+Q13131+Q9UGI9). In words: AMP-dependent Kinase enzyme assay. An in vitro enzyme assay that detects ADP turnover that is directly proportional to AMPK activity. This uses naive AMPK that is activated during the assay with MK-8722. The class given is functional. The following applies: 30 µM.

Test [4] has as its target Sialic acid-binding Ig-like lectin 9 (Homo sapiens) (UniProt Q9Y336). In words: Hs-Siglec9 ALPHAscreen SOP 20170721. The following applies: 10 µM. For orientation: In Alpha technology, singlet oxygen from a donor bead excites a nearby acceptor bead.
Another test concerns Trypanosoma cruzi. In words: Trypanosoma cruzi phosphomannomutase and mannose-1-phosphate guanylyltransferase assay. The class given is functional. The following applies: 10 µM.
Test [5] has as its target T2, Arginase-2, mitochondrial (Homo sapiens) (UniProt P78540).
T2 sequence (whole entry): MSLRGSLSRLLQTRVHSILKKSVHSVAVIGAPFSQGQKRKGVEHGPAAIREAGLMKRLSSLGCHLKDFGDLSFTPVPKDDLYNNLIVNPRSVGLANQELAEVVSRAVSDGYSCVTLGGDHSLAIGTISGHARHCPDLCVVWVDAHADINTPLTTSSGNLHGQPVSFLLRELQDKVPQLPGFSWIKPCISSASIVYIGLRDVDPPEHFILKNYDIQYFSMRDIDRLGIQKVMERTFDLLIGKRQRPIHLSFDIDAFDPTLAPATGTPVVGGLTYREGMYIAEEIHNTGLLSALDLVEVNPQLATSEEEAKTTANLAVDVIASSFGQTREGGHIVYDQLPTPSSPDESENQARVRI
In words: in vitro enzyme assay to detect the production of urea directly proportional to the activity of Arginase II. Further: in the data most compounds retested in dose-response had high values. The following applies: 33.3 µM. The class given is functional.

The target in test [6] is T3, Proteasome subunit beta (Trypanosoma cruzi) (UniProt O96673).
T3 sequence (whole entry): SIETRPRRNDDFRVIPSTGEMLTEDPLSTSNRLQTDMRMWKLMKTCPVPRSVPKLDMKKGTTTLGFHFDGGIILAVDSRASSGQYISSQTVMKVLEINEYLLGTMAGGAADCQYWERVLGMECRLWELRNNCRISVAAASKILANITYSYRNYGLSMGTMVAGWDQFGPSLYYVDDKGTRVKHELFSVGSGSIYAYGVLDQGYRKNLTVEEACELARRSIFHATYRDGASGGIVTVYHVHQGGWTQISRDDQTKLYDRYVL
The test can be described thus: Trypanosoma cruzi proteasome chymotrypsin-like activity (TcProtChymo) assay. Further: in the data most compounds retested in dose-response had high values. The class given is functional. The following applies: 9.37 µM.

A further test is filed under the species Homo sapiens. The test can be described thus: To identify inhibition of the IFN signalling (Jak-Stat) pathway via expression of an eGFP reporter gene under the control of an IFN-stimulated response element (ISRE) containing MxA promoter. The class given is functional. The following applies: 30 µM. On the technique in general: Reporter assays use an easily measured gene product as a stand-in for the process of interest.

The target of test [7] is T4, Tyrosyl-tRNA synthetase, putative (Trypanosoma cruzi (strain CL Brener)) (UniProt Q4DSP6).
T4 sequence (whole entry): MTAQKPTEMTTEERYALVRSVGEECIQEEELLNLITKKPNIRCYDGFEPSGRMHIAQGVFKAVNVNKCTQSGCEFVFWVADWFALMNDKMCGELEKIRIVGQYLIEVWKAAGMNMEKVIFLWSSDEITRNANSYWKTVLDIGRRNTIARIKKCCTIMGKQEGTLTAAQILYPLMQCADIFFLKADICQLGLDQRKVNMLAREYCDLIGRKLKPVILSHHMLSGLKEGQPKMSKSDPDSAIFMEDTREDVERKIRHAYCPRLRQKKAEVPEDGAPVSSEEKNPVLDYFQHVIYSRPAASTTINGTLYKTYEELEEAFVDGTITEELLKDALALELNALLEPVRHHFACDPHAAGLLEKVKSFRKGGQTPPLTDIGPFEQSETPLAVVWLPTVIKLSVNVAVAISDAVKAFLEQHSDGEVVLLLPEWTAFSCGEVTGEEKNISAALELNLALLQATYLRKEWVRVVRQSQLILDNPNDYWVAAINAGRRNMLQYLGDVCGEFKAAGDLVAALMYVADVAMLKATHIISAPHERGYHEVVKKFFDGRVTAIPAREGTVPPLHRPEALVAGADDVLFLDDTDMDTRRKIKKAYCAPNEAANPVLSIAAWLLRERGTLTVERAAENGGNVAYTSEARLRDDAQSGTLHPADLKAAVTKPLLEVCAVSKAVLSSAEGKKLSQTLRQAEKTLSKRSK
In words: Trypanosoma cruzi tyrosyl tRNA synthetase (TcYRS) _High Tyrosine SOP. Further: in the data most compounds retested in dose-response had high values. The class given is functional. The following applies: 30 µM.

Test [8] addresses T4, Tyrosyl-tRNA synthetase, putative (Trypanosoma cruzi (strain CL Brener)). The test can be described thus: Trypanosoma cruzi tyrosyl tRNA synthetase (TcYRS) SOP. The class given is functional. The following applies: 30 µM.
Test [9] addresses Chromo domain-containing protein 1 (Saccharomyces cerevisiae (strain ATCC 204508 / S288c) (Baker's yeast)) (UniProt P32657). In words: ScCHD-1 Enzyme Inhibition Assay. Further: in the data most compounds retested in dose-response had high values. The class given is functional. The conditions noted are these: 30 µM.

Sialic acid-binding Ig-like lectin 9 (Homo sapiens), sequence (Q9Y336 whole entry): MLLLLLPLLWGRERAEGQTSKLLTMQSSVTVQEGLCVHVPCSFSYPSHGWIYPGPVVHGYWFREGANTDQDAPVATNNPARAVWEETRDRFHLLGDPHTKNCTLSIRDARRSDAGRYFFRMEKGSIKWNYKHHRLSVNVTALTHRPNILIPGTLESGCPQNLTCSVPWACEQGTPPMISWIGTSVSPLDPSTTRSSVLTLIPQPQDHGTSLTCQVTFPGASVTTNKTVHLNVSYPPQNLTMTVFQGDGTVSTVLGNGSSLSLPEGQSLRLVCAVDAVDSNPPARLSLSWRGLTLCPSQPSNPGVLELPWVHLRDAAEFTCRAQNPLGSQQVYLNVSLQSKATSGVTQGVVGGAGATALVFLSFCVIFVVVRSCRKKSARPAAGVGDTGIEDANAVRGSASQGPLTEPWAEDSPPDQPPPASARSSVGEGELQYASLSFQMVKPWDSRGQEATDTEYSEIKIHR
Chromo domain-containing protein 1 (Saccharomyces cerevisiae (strain ATCC 204508 / S288c) (Baker's yeast)), sequence (P32657 whole entry, the tested form may be a part): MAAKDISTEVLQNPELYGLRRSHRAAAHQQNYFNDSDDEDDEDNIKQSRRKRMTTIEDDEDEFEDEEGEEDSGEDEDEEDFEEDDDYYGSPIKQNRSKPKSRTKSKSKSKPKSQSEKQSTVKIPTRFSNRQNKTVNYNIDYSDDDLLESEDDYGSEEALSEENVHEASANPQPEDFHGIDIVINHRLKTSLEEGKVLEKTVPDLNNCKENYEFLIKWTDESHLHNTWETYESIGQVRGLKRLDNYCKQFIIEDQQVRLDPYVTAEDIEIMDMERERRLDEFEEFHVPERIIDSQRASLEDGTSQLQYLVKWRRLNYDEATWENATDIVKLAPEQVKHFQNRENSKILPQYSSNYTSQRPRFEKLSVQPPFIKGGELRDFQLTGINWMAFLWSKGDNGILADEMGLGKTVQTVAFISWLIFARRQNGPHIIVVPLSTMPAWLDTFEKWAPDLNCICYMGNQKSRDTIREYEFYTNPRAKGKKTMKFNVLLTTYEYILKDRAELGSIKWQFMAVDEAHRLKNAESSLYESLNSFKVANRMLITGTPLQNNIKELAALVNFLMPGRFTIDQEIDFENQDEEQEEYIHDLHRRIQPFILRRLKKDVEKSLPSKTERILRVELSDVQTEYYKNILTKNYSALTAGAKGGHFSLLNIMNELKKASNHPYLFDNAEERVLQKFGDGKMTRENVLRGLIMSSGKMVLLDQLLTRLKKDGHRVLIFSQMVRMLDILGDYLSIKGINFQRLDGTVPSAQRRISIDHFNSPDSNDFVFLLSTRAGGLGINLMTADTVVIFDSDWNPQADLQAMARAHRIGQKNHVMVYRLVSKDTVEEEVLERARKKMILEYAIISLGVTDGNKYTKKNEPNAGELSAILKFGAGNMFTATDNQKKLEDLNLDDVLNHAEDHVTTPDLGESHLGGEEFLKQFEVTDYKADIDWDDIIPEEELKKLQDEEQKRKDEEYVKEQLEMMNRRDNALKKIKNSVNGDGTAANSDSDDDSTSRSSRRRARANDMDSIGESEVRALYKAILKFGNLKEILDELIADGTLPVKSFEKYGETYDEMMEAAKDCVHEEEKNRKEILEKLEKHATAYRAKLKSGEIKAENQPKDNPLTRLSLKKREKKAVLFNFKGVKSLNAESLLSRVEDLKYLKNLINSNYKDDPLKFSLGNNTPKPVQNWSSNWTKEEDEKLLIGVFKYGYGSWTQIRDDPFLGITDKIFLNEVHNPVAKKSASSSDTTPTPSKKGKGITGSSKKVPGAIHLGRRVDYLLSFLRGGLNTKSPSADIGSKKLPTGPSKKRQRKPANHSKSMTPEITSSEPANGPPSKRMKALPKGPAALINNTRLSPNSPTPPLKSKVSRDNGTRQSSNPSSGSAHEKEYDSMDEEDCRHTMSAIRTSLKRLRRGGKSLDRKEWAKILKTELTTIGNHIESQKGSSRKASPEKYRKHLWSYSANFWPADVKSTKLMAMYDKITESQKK

With `COc1cccc(S(=O)(=O)CCN2CCCCC2)c1`, the Percent Effect was -3.72% in test [1]; 8% in test [2]; -7.74% in test [3]; 6.82% in [4]; -5.94% with Trypanosoma cruzi; 1.56% in test [5]. Further, the Percent Effect in test [6] was 22%; in the test listed under Homo sapiens, 20%; in [7], 2.73%; in test [8], 8.64%; in test [9], -9.16%.

In the case of `CCn1cc(Br)c(C(=O)NCc2cnn(C)c2)n1`, the Percent Effect is -1.67% in [1]; 13% in test [2]; -0.504% in [3]; 11.9% in test [4]; 6.79% in the test with Trypanosoma cruzi; -6.9% in test [5]. Besides, the Percent Effect in test [6] is 13%; in the test filed under Homo sapiens, 1.3%; in test [7] it was 8.6%; in [8], 21%; in test [9], 18.8%.

With `Cc1nn(C)c(C)c1C1CCCN1Cc1cccc(C(N)=O)c1` (stereo not drawn), the Percent Effect in test [1] is 2.51%; in [2] it was 0%; in test [3] it was -3.2%; in test [4] it was 12.2%; in the test with Trypanosoma cruzi it was -4.63%; in [5], 3.04%. For the same compound, the Percent Effect is 9.26% in test [6]; 8.29% in the test listed under Homo sapiens; 2.46% in test [7]; -1.27% in test [8]; 0.624% in test [9].

As to `Cc1cc(CN(C)C(=O)NCc2cccc(N3CCCC3=O)c2)no1`, the Percent Effect was -4.74% in [1]; 7.59% in test [2]; -1.15% in test [3]; 7.78% in [4]; 6.14% in the test with Trypanosoma cruzi; -4.94% in [5]. Further, the Percent Effect was -4.5% in [6]; -10.2% in the test filed under Homo sapiens; 1.48% in [7]; 1.27% in [8]; -1.62% in test [9].

Consider `COc1cccc(CN2CCOC(Cn3nc(C)cc3C)C2)c1` (stereo not drawn), for which the Percent Effect was -1.25% in [1]; 2.7% in [2]; 25.1% in test [3]; -0.918% in test [4]; -4.88% in the test with Trypanosoma cruzi; 1.67% in test [5]. Besides, the Percent Effect in test [6] was 18.2%; in the test filed under Homo sapiens, -11.1%; in test [7], 7.92%; in [8], 15.8%; in test [9], 8.67%.

With `O=C(CO)N1C[C@H]2CC[C@@H]1CN(C1Cc3ccccc3C1)C2`, the Percent Effect was -5.84% in [1]; 5.41% in test [2]; -17.8% in test [3]; -1.59% in [4]; -1.86% with Trypanosoma cruzi; 1.74% in test [5]. In addition, the Percent Effect in [6] is 5.75%; in the test filed under Homo sapiens it was 3.96%; in [7], 1.07%; in test [8], 8.64%; in test [9], -4.67%.

As for `CCOc1ccc(Cl)c(C(=O)N2CCN(C(=O)c3ccoc3C)CC2)n1`, the Percent Effect was -5.76% in [1]; 20.8% in test [2]; -1.75% in [3]; 5.96% in test [4]; -4.49% in the test on Trypanosoma cruzi; -1.42% in test [5]. In addition, the Percent Effect in test [6] was 15.4%; in the test filed under Homo sapiens, 12.9%; in test [7] it was 7.77%; in test [8] it was 12.2%; in test [9], -6.62%.

For the compound `Cc1nc(C2(O)CCCNCC2)sc1CCOc1ccc(Cl)cc1` (stereo not drawn), the Percent Effect in test [1] was -4.62%; in test [2], 6.76%; in test [3], 17.1%; in test [4] it was 1.33%; in the test with Trypanosoma cruzi, -3.56%; in [5], -2.09%. The Percent Effect in test [6] was 6.4%; in the test listed under Homo sapiens it was 33.8%; in test [7] it was 4.3%; in test [8] it was 11.7%; in [9], -12.8%.
